# “And” between values parts separate entries of the source, which are not always exact repeats. Equal values may be shown once. The source made the active and inactive calls. Rule for the calls: active = hit-call score of the fitted dose curve at least 0.9, where 1 is the maximum; inactive = score below 0.9.
# Read-out: CD38, CD38 (gene 952)
# Experiment: BSK_SAg_CD38: BioMAP Diversity Plus: SAg Assay for CD38 Biomarker Activity (AID 2283087)
# Conditions: primary human HUVEC with PBMC; actives raise or lower the signal
# Procedure: BSK_SAg is a cell-based, multiplexed-readout assay that uses umbilical vein endothelium and peripheral blood mononuclear cells, a human vascular primary cell co-culture, with measurements taken at 24 hours after chemical dosing in a 96-well plate.BSK_SAg_CD38 is one of 10 assay component(s) measured or calculated from the BSK_SAg assay. It is designed to make measurements of enzyme-linked immunosorbent assay, a form of binding reporter, as detected with fluorescence intensity signals by Enzyme-linked immunosorbent assay technology.Data from the assay component BSK_SAg_CD38 was analyzed into 1 assay endpoint. This assay endpoint, BSK_SAg_CD38, was analyzed with bidirectional fitting relative to DMSO as the negative control and baseline of activity. Using a type of binding reporter, gain or loss-of-signal activity can be used to understand changes in the signaling as they relate to the gene CD38. Furthermore, this assay endpoint can be referred to as a primary readout, because this assay has produced multiple assay endpoints where this one serves a signaling function. To generalize the intended target to other relatable targets, this assay endpoint is annotated to the cytokine intended target family, where the subfamily is other cytokine.
# The levels of cell surface (or secreted, indicated by the prefix "s") biomarker endpoints were measured by ELISA. Overt cytotoxicity to cells in confluent adherent cultures (all systems other than the BT system) was assessed by measuring total protein levels using sulforhodamine B (SRB) staining in parallel cultures at the time of biomarker measurements, indicated as SRB endpoints. For proliferation assays for adherent cell types, individual cell types are cultured at sub-confluence and relative cell numbers quantified by SRB staining at time points optimized for each system (48 h: 3C and CASM3C systems; 72 h: BT and HDF3CGF systems; 96 h: SAg system). SRB was performed by staining cells with 0.1% SRB after fixation with 10% TCA and reading wells at 560 nm.Viability and proliferation of PBMC (T cells) was quantified by Alamar Blue reduction for the SAg and BT systems. For PBMC viability (referred to as PBMC Cytotoxicity within the assay endpoint names), cells were plated (75,000/well in a 96-well plate) and then chemical samples added for 1 h before addition of activators, SEB and TSST-1 (20 ng/mL final concentration each). Cells were incubated for 90 h. Then, Alamar Blue (20 uL/well) (Invitrogen, Cat DAL1100) was added for 6 h, and the plates were read with a fluorescence microplate reader at 546/580 nm (excitation/emission). For PBMC proliferation, cells were plated and activated as above but incubated for only 16 h prior to addition of Alamar Blue. Plates were read after 6 h.
SMILES,outcome,AC50
CC(C)N(Cc1ccccc1)C(=O)C(C)(C)C,inactive,–
O=[N+]([O-])c1ccc(Oc2ccc(Cl)cc2Cl)cc1,–,29.8 µM (active)
OCCCBr,inactive,–
C[N+](C)(C)CC1CO1 (stereo not given),inactive,–
Nc1cc(Cl)cc(C(=O)O)c1Cl,inactive,–
ClC1=C(Cl)C2(Cl)C3C(Cl)C=CC3C1(Cl)C2(Cl)Cl (stereo not given),–,32.6 µM (active)
CCC12COCN1COC2,inactive,–
CC(C)(C)OOC(=O)c1ccccc1,inactive,–
COP(=S)(OC)SCN1C(=O)c2ccccc2C1=O,inactive,–
O=C1CCCO1,inactive,–
Clc1ccccc1Cl,inactive,–
CCN(CC)N=O,inactive,–
[Cl-].[Cl-].[Hg+2],–,36.6 µM (active)
[O-][Cl+]O,inactive,–
CCNS(=O)(=O)C(F)(F)C(F)(F)C(F)(F)C(F)(F)C(F)(F)C(F)(F)C(F)(F)C(F)(F)F,–,19.3 µM (active) and 48.6 µM (active) and 30 µM (active)
Oc1ccc2ccc3cccc4ccc1c2c34,–,16.5 µM (active)
OCCCl,inactive,–
OCCOCCO,inactive,–
Cc1cc(N=Nc2ccccc2C)ccc1N,–,32.4 µM (active)
CCCCCCCCCCCCCN1CC(C)OC(C)C1 (stereo not given),inactive,–

SMILES,outcome,AC50
CCC(C)c1ccc(O)cc1 (stereo not given),inactive,–
Cc1ccc(N)c(N)c1,inactive,–
c1ccc(NNc2ccccc2)cc1,inactive,–
Brc1ccc(Oc2ccccc2)cc1,inactive,–
CCC[CH2][Sn]([Cl])([CH2]CCC)[CH2]CCC,–,0.248 µM (active)
Cc1ccc(N)cc1,inactive,–
CC(C)(C)C(O)(CCc1ccc(Cl)cc1)Cn1cncn1 (stereo not given),inactive,–
CCCCCCCCn1sccc1=O,–,7.73 µM (active)
c1ccc(C2CO2)cc1 (stereo not given),inactive,–
Cn1cc(-c2ccccc2)c(=O)c(-c2cccc(C(F)(F)F)c2)c1,inactive,–
CCOc1cccc(C2(N3CCN(c4ccccc4)CC3)CCC(C)CC2)c1 (stereo not given),inactive,–
CCCCCCCCOC(=O)c1ccc(C(=O)OCCCCCCCC)c(C(=O)OCCCCCCCC)c1,inactive,–
COc1cc(C=O)cc2c1[C@H](COC(N)=O)[C@]1(OC(C)=O)ON2C[C@H]2[C@@H]1N2C(C)=O,–,15.9 µM (active)
CC(C)(C)OOC(C)(C)CCC(C)(C)OOC(C)(C)C,inactive,–
Nc1ccc(Oc2ccc(N)cc2)cc1,inactive,–
CCOC(=O)[C@]1(c2ccccc2)Oc2ccccc2[C@@H]1N,–,36.2 µM (active)
N#CC(Br)(Br)C(N)=O,inactive,–
CCCCC(CC)COC(=O)c1ccc(C(=O)OCC(CC)CCCC)c(C(=O)OCC(CC)CCCC)c1 (stereo not given),inactive,–
CCCCOC(=O)c1ccccc1C(=O)OCc1ccccc1,inactive,–
Cc1ccc(N=C=O)cc1N=C=O,inactive,–

# From PubChem BioAssay (EPA / NIEHS)
